For orientation: inhibition means how much of the control response was suppressed.

These results are taken from PubChem BioAssay.

For part of these data: Potency and affinity values are given separately. Calls of active or inactive are those of the source.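 The calls were made as follows, unless noted: active = primary screen hit whose fluorescence ratio, in both repeats, exceeds the weak agonist control mean by 3 SD; inactive = the rest.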

The test system of experiment [1] is TRPC4 beta (transient receptor potential cation channel C4), mouse. Nature of the experiment: TRPC4 cation channel opening, retest – cell-based, Fluo4 calcium, HEK293 TRPC4beta/mu-opioid, duplicates, 10 µM, confirmation (AID 2426;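 active = fluorescence ratio normalized to control raised more than 50% in primary screen plus both repeat runs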). Conditions: Fluo4 calcium fluorescence, at 10 µM; hits give high values.
In experiment [2] the test system is transient receptor potential cation channel C4 beta (TRPC4), mouse. Kind of experiment: TRPC4 cation channel opening, second retest – cell-based, second round, Fluo4, HEK293 TRPC4beta/mu-opioid, 1 µM, confirmation (AID 2461;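 active = primary screen active and over 50% activation in each of two duplicate runs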). The following applies: Fluo4 calcium fluorescence, at 1 µM; hits give high values.
In experiment [3] the test system is TRPC4 (transient receptor potential cation channel C4 beta), mouse. Nature of the experiment: potentiation of DAMGO EC20 TRPC4 response – cell-based, second round, Fluo-4, HEK293 TRPC4beta/mu-opioid, 1 µM, confirmation (AID 2554). Conditions: DAMGO EC20, Fluo-4 calcium flux, at 1 µM; hits give high values.
Experiment [4] relates to TRPC4 beta (transient receptor potential cation channel C4), mouse. Nature of the experiment: potentiation of DAMGO EC20 TRPC4 response – cell-based, Fluo-4, HEK293 TRPC4beta/mu-opioid, confirmation (AID 2555;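 active = primary screen hit whose calcium fluorescence ratio, in both repeats, exceeds the weak agonist control mean by 3 SD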). The following applies: DAMGO EC20, Fluo-4 calcium flux, at 10 µM; hits give high values. A general note: A change in cytosolic calcium serves as a functional read-out for many receptors and channels.

Experiment [5] has as its target Short transient receptor potential channel 4 (Mus musculus) (UniProt Q9QUQ5). Nature of the experiment: blockers of DAMGO-evoked TRPC4 calcium flux – cell-based, Fluo4, HEK293 TRPC4beta/mu-opioid, confirmation (AID 2636;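 active = calcium signal cut by more than 3 SD below the full-agonist control yet still positive, in both repeats and the earlier primary screen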). The following applies: at 10 µM; hits give high values.
The target is the same in experiment [6]. Nature of the experiment: blockers of DAMGO-evoked TRPC4 calcium flux – cell-based, second round, Fluo4, HEK293 TRPC4beta/mu-opioid, 1 µM, confirmation (AID 2637;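 active = calcium signal ratio cut to more than 3 SD under the fully stimulated control mean yet still positive, in both repeats and the primary screen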;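 as to inhibition: percent of integrated ratio relative to wells lacking test compound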). Conditions: at 1 µM; hits give high values.
Experiment [7] shares this target. Nature of the experiment: calcium entry via TRPC4 opening agents – cell-based, HEK293 TRPC4/mu-opioid, Fluo-4 calcium, dose response (AID 434937;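 active = primary screen activator hit with a dose response curve and TRPC4 channel activation at any tested dose; inactive = no activation, no dose response, or not a primary hit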).
Experiment [8] shares this target. Nature of the experiment: potentiation of DAMGO-evoked TRPC4 calcium signal – cell-based, HEK293 TRPC4/mu-opioid, Fluo-4 calcium, EC20 DAMGO, dose response (AID 434941;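 active = earlier screen potentiator hit that boosts the TRPC4 ion channel at some dose, with a dose response; inactive = no potentiation, no dose response, or not a prior hit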;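 also: calcium entry triggered by an EC20 dose of DAMGO at the co-expressed mu-opioid receptor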).
The target of experiment [9] is Short transient receptor potential channel 6 (Mus musculus) (UniProt Q61143). Nature of the experiment: TRPC6 blockade by TRPC4 inhibitor hits – cell-based, HEK293, membrane potential dye, duplicate, selectivity assay for TRPC4 inhibitor project, confirmation (AID 434948;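 active = active in primary screen and both duplicates, each dropping signal beyond three positive-control SD with fluorescence still positive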). The following applies: HEK293 TRPC6, membrane potential dye fluorescence, at 10 µM, stimulated with maximal-effect acetylcholine; hits give high values.
Short transient receptor potential channel 6 (Mus musculus), sequence (Q61143 whole entry, looked up): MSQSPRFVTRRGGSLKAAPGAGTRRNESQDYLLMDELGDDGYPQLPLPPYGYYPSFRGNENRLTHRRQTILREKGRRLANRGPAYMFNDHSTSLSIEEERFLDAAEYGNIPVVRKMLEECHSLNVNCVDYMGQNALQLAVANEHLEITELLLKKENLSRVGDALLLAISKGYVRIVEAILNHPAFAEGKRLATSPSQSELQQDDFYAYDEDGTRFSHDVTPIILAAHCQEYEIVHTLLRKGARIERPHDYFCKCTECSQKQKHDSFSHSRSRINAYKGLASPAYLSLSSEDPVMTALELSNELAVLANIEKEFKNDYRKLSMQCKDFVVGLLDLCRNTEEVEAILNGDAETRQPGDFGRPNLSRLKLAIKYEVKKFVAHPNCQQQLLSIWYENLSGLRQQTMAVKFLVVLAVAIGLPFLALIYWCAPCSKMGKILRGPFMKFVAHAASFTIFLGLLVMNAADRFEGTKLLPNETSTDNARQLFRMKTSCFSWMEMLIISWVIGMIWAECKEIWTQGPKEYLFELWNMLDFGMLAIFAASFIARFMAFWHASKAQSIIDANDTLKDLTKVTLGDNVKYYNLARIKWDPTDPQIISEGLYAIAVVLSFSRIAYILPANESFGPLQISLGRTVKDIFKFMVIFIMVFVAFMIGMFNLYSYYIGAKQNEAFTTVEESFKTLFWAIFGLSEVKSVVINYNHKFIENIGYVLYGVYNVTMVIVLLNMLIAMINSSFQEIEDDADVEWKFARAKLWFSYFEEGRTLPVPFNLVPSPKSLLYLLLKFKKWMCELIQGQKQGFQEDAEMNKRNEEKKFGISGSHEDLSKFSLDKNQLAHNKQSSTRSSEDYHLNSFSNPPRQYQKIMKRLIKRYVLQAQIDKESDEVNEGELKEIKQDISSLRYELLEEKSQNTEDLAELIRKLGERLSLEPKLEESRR

For experiment [10] the target is unchanged. Kind of experiment: TRPC6 opening by TRPC4 activator hits – cell-based, HEK293, membrane potential dye, duplicate, selectivity assay for TRPC4 activator project, confirmation (AID 434950;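 active = membrane potential signal rise above negative control mean plus 3 SD in both duplicates, also active in the earlier TRPC4 screen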). The following applies: HEK293 TRPC6, membrane potential fluorescence, at 10 µM; activation: hits give high values; outcome: activation.
The target is the same in experiment [11]. Kind of experiment: positive modulators of mouse TRPC6 channel – HEK293 cells, membrane potential dye, duplicate, selectivity assay for TRPC4 potentiator project, confirmation (AID 434952;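 active = compound raising the membrane signal above positive-control mean plus 3 SD in both repeats, and a primary screen hit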). The following applies: HEK293 TRPC6, membrane potential dye fluorescence, at 10 µM, maximal acetylcholine added after compound; hits give high values.
The target in experiment [12] is Short transient receptor potential channel 4 (Mus musculus) (UniProt Q9QUQ5). Nature of the experiment: calcium flux activators in TRPC4/5HT1a cells, counter-screen for TRPC4 activator project, cell-based, second counter screen, HEK293 TRPC4/5HT1a, Fluo-4 (AID 434977;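 active = calcium signal rise above buffer-control mean plus 5 SD in both duplicates, and also a hit in the primary screen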). The following applies: Fluo-4 calcium flux, at 10 µM; hits give high values.
Short transient receptor potential channel 4 (Mus musculus), sequence (Q9QUQ5 whole entry, looked up): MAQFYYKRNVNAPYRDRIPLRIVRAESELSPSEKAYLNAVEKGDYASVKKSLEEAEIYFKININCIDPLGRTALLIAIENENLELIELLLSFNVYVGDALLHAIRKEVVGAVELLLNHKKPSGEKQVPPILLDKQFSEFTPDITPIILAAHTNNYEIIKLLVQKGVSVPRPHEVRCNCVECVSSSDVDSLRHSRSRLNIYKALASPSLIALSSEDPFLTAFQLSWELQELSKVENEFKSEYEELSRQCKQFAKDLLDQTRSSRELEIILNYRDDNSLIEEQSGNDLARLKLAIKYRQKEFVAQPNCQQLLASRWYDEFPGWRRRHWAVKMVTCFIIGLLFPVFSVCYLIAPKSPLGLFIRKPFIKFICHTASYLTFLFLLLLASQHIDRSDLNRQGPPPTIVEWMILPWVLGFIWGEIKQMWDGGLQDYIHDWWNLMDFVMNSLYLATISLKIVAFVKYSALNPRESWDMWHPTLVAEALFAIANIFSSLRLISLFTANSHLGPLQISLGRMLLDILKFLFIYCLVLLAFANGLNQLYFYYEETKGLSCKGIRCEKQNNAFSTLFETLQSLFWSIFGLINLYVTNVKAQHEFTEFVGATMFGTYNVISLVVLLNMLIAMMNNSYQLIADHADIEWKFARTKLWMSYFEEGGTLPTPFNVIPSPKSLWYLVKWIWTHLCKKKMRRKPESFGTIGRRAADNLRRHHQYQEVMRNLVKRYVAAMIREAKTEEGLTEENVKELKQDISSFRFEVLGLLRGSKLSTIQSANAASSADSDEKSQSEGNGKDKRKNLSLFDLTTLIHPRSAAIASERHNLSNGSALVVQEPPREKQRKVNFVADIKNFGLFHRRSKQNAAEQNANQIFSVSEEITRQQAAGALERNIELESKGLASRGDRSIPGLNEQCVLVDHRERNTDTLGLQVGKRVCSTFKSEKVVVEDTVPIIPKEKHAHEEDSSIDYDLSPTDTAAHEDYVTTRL
Experiment [13] is described as follows: serotonin-gated TRPC4 signal block – cell-based, second counter screen, HEK293 TRPC4/5HT1a, Fluo-4, counter-screen for TRPC4 inhibitor project, confirmation (AID 434978;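 active = primary screen active whose calcium signal fell more than 3 SD beyond the full-serotonin control mean in both duplicate plates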;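 as to outcome: serotonin given first at submaximal then at maximal dose after compound preincubation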). The following applies: Fluo-4 calcium flux, at 10 µM, serotonin added to trigger calcium flux; hits give high values. (In general: The purpose of a counterscreen is to sort out artefacts and off-target activity.)

Experiment [14] has as its system TRPC4 (mouse), co-expressed with 5HT1a in HEK293. Nature of the experiment: enhancement of serotonin-evoked TRPC4 response – cell-based, second counter screen, HEK293 TRPC4/5HT1a, Fluo-4, counter-screen for TRPC4 potentiator project, confirmation (AID 434979;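 active = signal rise over 3 SD above mean of control wells given weak agonist, in both repeats and first screen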). The following applies: Fluo-4 calcium flux, at 10 µM, serotonin added at its EC20 dose; hits give high values.

Experiment [15] in a line: nonspecific calcium rise without TRPC4 – cell-based, HEK293 mu-opioid receptor line, counter-screen for TRPC4 activator project, confirmation (AID 449723;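 active = hit in primary screen, with calcium signal over 5 SD above buffer well mean in both duplicates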;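 also: counter screen cells carry the mu-opioid receptor alone and lack TRPC4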). Conditions: HEK293 mu-opioid cells, Fluo-4 calcium fluorescence, at 10 µM; hits give high values.
Experiment [16] can be described thus: nonspecific potentiation of DAMGO calcium response – cell-based, HEK293 mu-opioid receptor line, counter-screen for TRPC4 allosteric potentiator project, confirmation (AID 449724;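 active = calcium signal rise more than 3 SD above the low-dose agonist control mean, in both duplicate plates and the primary screen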;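 also: HEK293 cells carrying mu-opioid receptor only with no TRPC4 channel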). The following applies: HEK293 mu-opioid receptor cells, Fluo-4 calcium flux, at 10 µM, compound added before EC20 DAMGO stimulus; hits give high values.

`Fc1ccccc1Sc1ccccc1CNC1=NCCN1`: the result in [1], in [2], in [3], in experiment [4], in [7] and in experiment [8] was inactive. Also, the compound was called inactive in [9], in experiment [10], in experiment [11], in experiment [12], in experiment [14] and in experiment [15]. Besides, the outcome in [16] was inactive. Also, the inhibition is 93% (active) in [5], 68% (active) in experiment [6] and 16.1% (active) in experiment [13].
As to `Cc1cccc(C)c1N1CCc2cn[nH]c21`, the result in experiment [1], in experiment [2], in experiment [3], in experiment [4], in [6] and in experiment [7] was inactive. For the same compound, the result in experiment [8], in experiment [9], in experiment [10], in experiment [11], in experiment [12] and in [14] was inactive. Further, the outcome in experiment [15] and in experiment [16] was inactive. Besides, the inhibition in [5] is 84% (active); in [13], 31.5% (active).
For the compound `CCCCOc1ccc(CSCCN=C(N)N)cc1`, the outcome in experiment [1], in [2], in [3], in [4], in experiment [7] and in [8] was inactive. For the same compound, the call in [9], in experiment [10], in [11], in experiment [12], in [14] and in experiment [15] was inactive. Moreover, the outcome in [16] was inactive. The inhibition in experiment [5] was 88% (active); in experiment [6], 42% (active); in experiment [13], 40.1% (active).
Take `CC(=O)Oc1ccc(/C=C(\NC(=O)c2ccco2)C(=O)NCc2ccccc2)cc1`: the outcome in experiment [1], in experiment [2], in experiment [3], in experiment [4], in [6] and in [7] was inactive. Moreover, the result in [8], in [9], in experiment [10], in experiment [11], in [12] and in [14] was inactive. Further, the result in experiment [15] and in [16] was inactive. Besides, the inhibition in [5] is 82% (active); in experiment [13], 44.5% (active).
`CC(C)=CCCC(C)CN1CCC(n2nccc2NC(=O)C2CCCC2)CC1` (stereo not given): the outcome in [1], in experiment [2], in experiment [3], in experiment [4], in experiment [7] and in experiment [8] was inactive. Moreover, the compound was called inactive in [9], in experiment [10], in experiment [11], in experiment [12], in experiment [14] and in experiment [15]. Besides, in [16], the outcome was inactive. Also, the inhibition was 99% (active) in experiment [5], 63% (active) in experiment [6] and 38% (active) in experiment [13].
Take `CC(OCC(O)CN(C)CCOc1ccccc1)c1ccc(Cl)cc1` (stereo not given): the result in [1], in experiment [2], in experiment [3], in [4], in experiment [7] and in experiment [8] was inactive. Also, the call in [9], in [10], in experiment [11], in experiment [12], in experiment [14] and in experiment [15] was inactive. Further, in [16], the outcome was inactive. In addition, the inhibition is 94% (active) in [5], 44% (active) in [6] and 22.2% (active) in experiment [13].
For `CCCSc1nc(N)nc(-c2cccs2)c1C#N`, the outcome in experiment [1], in experiment [2], in experiment [3], in experiment [4], in [7] and in experiment [8] was inactive. Also, the compound was classed as inactive in experiment [9], in [10], in experiment [11], in [12], in experiment [14] and in [15]. Besides, the outcome in experiment [16] was inactive. In addition, the inhibition in experiment [5] is 89% (active); in [6], 50% (active); in experiment [13] it was 36.8% (active).
`COc1ccccc1Nc1nc(NCC2CCCO2)c2ccccc2n1` (stereo not given): the result in [1], in [2], in [3], in experiment [4], in [7] and in [8] was inactive. Further, the call in experiment [10], in experiment [11], in experiment [12], in experiment [14], in experiment [15] and in [16] was inactive. The inhibition in experiment [5] was 91% (active); in experiment [6], 50% (active); in experiment [9], 10% (active); in experiment [13], 31.5% (active).
As for `Cc1ccc(-c2csc(N(CCCN(C)C)C(=O)c3ccco3)n2)cc1`, the result in [1], in [2], in [3], in experiment [4], in [5] and in [7] was inactive. Further, the outcome in [8], in experiment [10], in experiment [11], in experiment [12], in [13] and in [14] was inactive. Besides, the outcome in [15] and in experiment [16] was inactive. Moreover, the inhibition is 52% (active) in experiment [6] and 37.5% (active) in [9].
In the case of `Cc1cccc(NC(=O)CSc2nnc(-c3cc(C)n(-c4ccccc4)c3C)o2)c1C`, the result in experiment [1], in [2], in [3], in [4], in [6] and in experiment [7] was inactive. Also, the outcome in experiment [8], in [9], in experiment [10], in experiment [11], in experiment [12] and in experiment [14] was inactive. Also, the outcome in experiment [15] and in [16] was inactive. Besides, the figures for the inhibition in [5] and in [13] were 78% (active) and 16.2% (active), respectively.
With `CCOc1ccccc1CN1CCN(Cc2cccc3nonc23)CC1CCO` (stereo not given), the outcome in [1], in [2], in experiment [3], in [4], in experiment [5] and in experiment [6] was inactive. In addition, the result in [7], in [8], in experiment [9], in [10], in [11] and in experiment [12] was inactive. For the same compound, the outcome in experiment [13], in experiment [14], in experiment [15] and in experiment [16] was inactive.
As for `OCC1(Cc2ccccc2)CCN(Cc2ccc(C(F)(F)F)cc2)CC1`, the result in experiment [1], in [2], in experiment [3], in experiment [4], in experiment [6] and in [7] was inactive. For the same compound, the outcome in [8], in experiment [9], in experiment [10], in experiment [11], in experiment [12] and in experiment [14] was inactive. The result in [15] and in experiment [16] was inactive. The inhibition in experiment [5] is 91% (active); in experiment [13] it was 23.3% (active).
Regarding `CNC(=O)COc1ccc2oc3c(c2c1)CCCC3`, the outcome in [1], in [2], in experiment [3], in [4], in [7] and in [8] was inactive. In addition, the call in experiment [9], in experiment [10], in experiment [11], in experiment [12], in [14] and in [15] was inactive. Further, in experiment [16], the result was inactive. Besides, the inhibition was 74% (active) in experiment [5], 49% (active) in experiment [6] and 31.4% (active) in experiment [13].
Turning to `Cc1cc(Nc2ccccc2)nc2cc(O)ccc12`, the result in experiment [1], in experiment [2], in [3], in [4], in [7] and in [8] was inactive. Besides, the outcome in experiment [9], in experiment [10], in experiment [11], in experiment [12], in experiment [14] and in experiment [15] was inactive. The result in [16] was inactive. Moreover, the inhibition was 93% (active) in [5], 52% (active) in experiment [6] and 14.4% (active) in experiment [13].
Take `COc1ccccc1CNCc1ccc(OC)c2ccccc12`: the outcome in [1], in experiment [2], in experiment [3], in experiment [4], in experiment [6] and in experiment [7] was inactive. The outcome in experiment [8], in experiment [9], in experiment [10], in experiment [11], in [12] and in experiment [14] was inactive. Besides, the outcome in experiment [15] and in [16] was inactive. The values for the inhibition in [5] and in experiment [13] were 96% (active) and 31% (active), respectively.
